AMA1-RON2 inh: qHTS for Inhibitors of AMA1-RON; Towards Development of Antimalarial Drug Lead: Primary Screen. Plasmodium falciparum AMA1 (3D7) - RON2 peptide interaction. 360,000 compounds, 0.2% hits. Potency, µM (highest dose often 58.2 µM), without a hit: top-dose activity change, negative = inhibition, actives largely listed as inhibitors. AlphaScreen AMA1-biotinylated RON2 peptide binding; active = well fitted inhibition curve with a large enough effect; inconclusive = small, poorly fitted or top-dose-only effect; inactive = no such curve, though single readings can be large or run the other way;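 note: potency is the fitted concentration of half-maximal effect; 0% = vehicle wells and -100% = peptide control; nearly all actives have a fitted effect of over 45% in size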
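AMA1 (3D7) with his tag at 25 nM final met compounds first, then biotinylated RON2 peptide at 25 nM; detection used donor plus acceptor beads, 10 µg/mL apiece, read by AlphaScreen after 30 min at room temperature.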
Shiga inhibitor: A qHTS for Small Molecule Inhibitors of Shiga Toxin; 290,000 compounds, 9.2% hits; Vero cells, Shiga toxin protein synthesis inhibition reporter; inhibition, % at 38.7 µM; in the data active = inhibition mostly above about 28%, no sharp cut-off; inactive = mostly below about 43%; note: 0% is about no effect
CHX counter: Cycloheximide Counterscreen for Small Molecule Inhibitors of Shiga Toxin; 300,000 compounds, 12% hits; cell reporter, cycloheximide protein synthesis inhibition counterscreen; AID 2314, 2010; max response, %; in the data active = max response mostly above about 13%, no sharp cut-off; inactive = mostly below about 14%; note: read at 38.3 µM for the half of the compounds with a filed dose; 0% is about no effect
LASV entry inh: qHTS for Inhibitors of binding or entry into cells for Lassa Virus. Potency, µM (titrated, usually from 37.9 µM), for the others: at the highest dose activity change, negative = inhibition, actives largely listed as inhibitors. AID 540256, 2011. Lassa virus pseudotype entry inhibition, cell reporter. 300,000 compounds, 1.2% hits; calls by dose curve; tested in HEK293 cells; note: potency is the fitted concentration of half-maximal effect; % is set by controls: 0 for no effect and ±100 for the full control effect; nearly all actives have a fitted effect of over 50% in size
Marburg entry inh: qHTS for inhibitors of binding or entry into cells for Marburg Virus; Marburg virus pseudotyped entry inhibition, cell reporter; Potency, µM (titrated, usually from 37.8 µM), without a hit: at the highest dose activity change, negative = inhibition, usual class: inhibitors; 300,000 compounds, 1.8% hits; calls by dose curve; tested in HEK293 cells; note: potency is the fitted concentration of half-maximal effect; % is set by controls: 0 for no effect and ±100 for the full control effect
Active calls of the source: *; ? = inconclusive; / = no result shown; + = active, no number; [ ] = another dose, or the depositor's remark. Only a selection was taken, and hits are over-represented in it overall.

SMILES | AMA1-RON2 inh | Shiga inhibitor | CHX counter | LASV entry inh | Marburg entry inh
Cc1cccc(C)c1NC(=O)c1sccc1SCc1cccc(C(F)(F)F)c1 | 33% | -3 | 2 | 5% | ?
CC1CCCCN1CC(O)COCc1ccc(Cl)cc1 (stereo not given) | 5% | 1 | -1 | -2% | -4%[46.1 µM]
O=C(NN1C(=O)c2ccccc2NC1c1ccco1)c1ccc(Br)cc1 (stereo not given) | 15% | 34 | 16 | / | /
O=C1C(=Cc2ccncc2)CCCc2ccccc21 | -9% | / | / | / | /
O=C(NNC(=O)c1ccccc1-c1ccccc1C(=O)O)c1cccc([N+](=O)[O-])c1 | -13% | -3 | 0 | 11% | -8%
CC(Cc1ccccc1)N1C(=O)c2ccccc2C1=O (stereo not given) | 10% | 49* | 22* | / | /
Nc1nc2ccccc2cc1-c1cccs1 | 3% | 94* | 61* | / | /
Nc1nc2ccc(C(=O)Nc3ccc(N4CCOCC4)cc3)cc2s1 | 7% | / | / | 6% | ?
Fc1cccc(Cl)c1CSC1=NCCS1 | 21% | 62* | 35* | 8% | 11%[46.1 µM]
CCC(=C(c1ccc(OC)cc1)c1ccc(OC)cc1)c1cn(CC(O)CN2CCN(C)CC2)c2ccccc12 (stereo not given) | ? | -27 | -6 | -18% | ?
Cc1ccc(S(=O)(=O)Nc2ccc(S(=O)(=O)Nc3nccs3)cc2)cc1C | 12% | / | / | 18%[46.1 µM] | 0%[46.1 µM]
CCC(=O)Nc1sc2c(c1C(N)=O)CCN(Cc1ccccc1)C2 | -7% | 24* | 13* | / | /
O=C(CSCc1ccccc1)NCCc1ccc(F)cc1 | 25% | 30 | 17* | 3%[46.1 µM] | -4%[46.1 µM]
O=C(N/N=C/c1c(O)n(CCc2ccccc2)c(=O)[nH]c1=O)c1ccncc1 | 11% | -15 | -7 | 11% | 4%
COc1ccc2c(c1)C(c1ccc([N+](=O)[O-])cc1)=NNC(c1ccco1)=N2 | ? | 3 | -2 | -23% | ?
Cc1ccc(NC(=O)COC(=O)c2ccc3c(c2)OCCO3)cc1 | 5% | / | / | / | /
O=c1cc(-c2ccccc2)[nH]c2ccc(Cl)cc12 | / | + | 44* | / | /
Cc1ccc(Cn2ccsc2=NC(=O)COC(=O)c2ccc(NC(=O)CC#N)cc2)cc1 | 11% | / | / | ? | ?
CSc1nsc(SCC(=O)Nc2ccc(NC(C)=O)cc2)n1 | -7% | 38 | -4 | 21% | 4%[46.1 µM]
O=C(Nc1ccc(F)cc1)Nc1cccnc1Cl | 11% | 58* | 35* | ? | ?
CCCSc1ncc(Cl)c(C(=O)N2CCN(c3cccc(Cl)c3)CC2)n1 | / | / | / | -11%[46.1 µM] | ?
COc1ccc(OC)c(Cc2nnc(CCC(=O)NC3CCCCCCC3)o2)c1 | 10% | 77* | 33* | 6%[46.1 µM] | ?
COc1ccccc1CNC(=O)C1CCN(S(=O)(=O)c2c(C)noc2/C=C/c2c(C)cc(C)cc2C)CC1 | / | / | / | 27%[46.1 µM] | /
CC(C)Cn1c(-c2cccs2)nc2ccccc21 | -4% | -13 | 11 | -24% | -17%
Cc1cccc(C(=O)Nc2ccc(OCc3cc(=O)n4ccc(C)cc4n3)cc2)c1 | / | / | / | 13%[46.1 µM] | /
SMILES | AMA1-RON2 inh | Shiga inhibitor | CHX counter | LASV entry inh | Marburg entry inh
COc1ccc(NC(=O)c2ccccc2NC(=O)c2cccs2)cc1 | 8% | 15 | 9 | -19%[46.1 µM] | 22%[46.1 µM]
COc1ccc(Cl)cc1NC(=O)Cn1cnc2c1c(=O)n(C)c(=O)n2C | / | / | / | 0%[46.1 µM] | /
CCOc1ccc(N=c2cc(-c3ccc(OC)cc3)oc3ccccc23)cc1 | 14µM* | -6 | -3 | ? | ?
COc1ccc(C(=O)c2c(-c3ccc(OC)cc3)oc3ccccc23)cc1 | 12% | / | / | / | /
COc1ccc(CC(=O)Nc2ccc(S(=O)(=O)N3CCC(C)CC3)cc2)c(OC)c1 | -4% | / | / | / | /
COc1ccc(-c2nc(NC(=O)c3cc(C(C)(C)C)nn3C)sc2C)cc1 | -16% | 14 | 6 | ? | 9.2µM*
C=C1C(=O)C=C2CN(C(=O)c3ccccc3)[C@@](Cc3ccc(F)cc3)(C(=O)OC)[C@@H]12 | 13% | -31 | -11 | 21µM* | ?
CCOC(=O)c1ccc(N2Cc3ccccc3C2=NC(=O)c2ccncc2)cc1 | -10% | 58* | 28* | / | /
Cc1ccc(-n2nnc(-c3nccn3C)n2)cc1 | -1% | 7 | 11* | / | /
COc1cc(C(=O)Nc2ccc(C)cc2)c(-n2cnnn2)cc1OC | -1% | -21 | -1 | / | /
Cc1ccc(-c2nc3cc(NC(=O)c4cc(Br)ccc4Cl)ccc3o2)cc1 | / | / | / | -12%[46.1 µM] | /
CCCn1c(-c2ccc(OC)cc2)nc2ccccc21 | -3% | 10 | 13* | -1% | 1%
CCOc1ccc(CNC(=S)N/N=C\c2ccc([N+](=O)[O-])cc2)cc1 | 41% | 9 | 12* | ? | 14%
CSCCC(NC(=O)c1ccccc1)C(=O)NCCCn1nc(C)cc1C (stereo not given) | 0% | / | / | / | /
Cc1cc(C)c(C#N)c(Sc2ccccc2N)n1 | -4% | 72* | 32* | 1%[46.1 µM] | -4%[46.1 µM]
CCC(C)C(=O)Nc1nc2ccc(S(C)(=O)=O)cc2s1 (stereo not given) | 11% | 37* | 20* | 17% | ?
O=C(CCC(=O)N1CCOCC1)NCCc1ccccc1 | -5%[11.6 µM] | / | / | 1% | ?
CC1(C)CC(=O)c2c(O)cc(OCC(=O)Nc3ccc(CCO)cc3)cc2O1 | -6% | 16 | 16* | / | /
Cc1cccc(NC(=O)CSc2nc3ccc(NC(=O)c4ccco4)cc3s2)c1 | / | / | / | -7%[46.1 µM] | ?
Cc1onc(-c2ccccc2Cl)c1C(=O)Nc1sc2c(c1C#N)CCC2 | -5% | 38 | -4 | 13% | ?
O=C(COc1ccccc1)NC1=NCCS1 | 13% | 95* | 41* | ? | 12%
Nc1c2c(nc3ccccc13)CCN(Cc1ccccc1)C2 | 3% | 5 | 15* | / | /
CCOC(=O)/C(C(=O)Nc1ccccc1Cl)=C1/NC(C)(C)Cc2ccccc21 | 10% | 9 | -1 | -32% | ?
COCC(=O)Nc1nc2ccc(C)cc2s1 | 0% | 65* | 52* | ? | ?
COc1ccc(C(=O)NCc2nnc(SCC(=O)Nc3ccccc3)n2-c2ccc(F)cc2)cc1 | / | / | / | ? | 0%[46.1 µM]
O=C(O)c1ccc(S(=O)(=O)c2ccc3c(c2)C(=O)N(c2ccc(Br)cc2)C3=O)cc1 | -8% | 16 | -3 | / | 5%[46.1 µM]
COc1cc(-c2noc(-c3ccco3)n2)cc(OC)c1OC | 4% | 80* | 18* | -6% | -41%

Assay outcomes as filed in PubChem.
